Our source for the binding signal values is PMC7862700, “An all-to-all approach to the identification of sequence-specific readers for epigenetic DNA modifications on cytosine”.

What all share (experiment): DAPPL (digital affinity profiling via proximity ligation, sequencing); 10 mM Tris-HCl pH 7.5, 50 mM NaCl, 1 mM DTT, 4% glycerol, room temperature, 30 min; GST-TFs on glutathione beads, 16-mer random dsDNA library, 0.1% formaldehyde crosslink after washing; high values mean tight binding
Conditions in all cases: protein: recombinant; tags: N-terminal GST; dsDNA, one strand shown

One test concerns the target T1, FLI1 (Homo sapiens, UniProt Q01543 1-452).
T1 sequence: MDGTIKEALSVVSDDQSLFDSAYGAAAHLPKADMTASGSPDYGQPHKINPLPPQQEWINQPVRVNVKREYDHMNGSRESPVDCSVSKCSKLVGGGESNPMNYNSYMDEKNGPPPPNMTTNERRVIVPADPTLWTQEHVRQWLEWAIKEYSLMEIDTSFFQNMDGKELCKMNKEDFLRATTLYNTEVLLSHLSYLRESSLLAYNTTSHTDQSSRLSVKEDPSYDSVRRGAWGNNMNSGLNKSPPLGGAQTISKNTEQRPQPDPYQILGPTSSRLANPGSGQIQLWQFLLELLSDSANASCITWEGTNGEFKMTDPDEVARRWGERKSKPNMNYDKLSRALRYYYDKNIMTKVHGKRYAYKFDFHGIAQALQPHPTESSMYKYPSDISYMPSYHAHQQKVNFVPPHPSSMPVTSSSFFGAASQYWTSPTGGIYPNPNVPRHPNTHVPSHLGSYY
In a few lines:
(§1)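 A tag-only sample was pooled with DNA-barcoded human transcription factors that had been expressed in yeast as GST fusions and captured on glutathione beads. The pools were incubated for 30 min at room temperature with 200 nmole of a random double-stranded 16-mer DNA library in Tris/NaCl/DTT/glycerol buffer, then washed, crosslinked with 0.1% formaldehyde, proximity-ligated (BsaI/T4 ligase, 1 h, 37 °C), PCR-amplified and sequenced on an Illumina NextSeq500. Binding signal is each hexamer's read frequency for a factor divided by its frequency for the tag-only sample.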

Another test concerns the target T2, ELK1 (Homo sapiens, UniProt P19419 1-428).
T2 sequence: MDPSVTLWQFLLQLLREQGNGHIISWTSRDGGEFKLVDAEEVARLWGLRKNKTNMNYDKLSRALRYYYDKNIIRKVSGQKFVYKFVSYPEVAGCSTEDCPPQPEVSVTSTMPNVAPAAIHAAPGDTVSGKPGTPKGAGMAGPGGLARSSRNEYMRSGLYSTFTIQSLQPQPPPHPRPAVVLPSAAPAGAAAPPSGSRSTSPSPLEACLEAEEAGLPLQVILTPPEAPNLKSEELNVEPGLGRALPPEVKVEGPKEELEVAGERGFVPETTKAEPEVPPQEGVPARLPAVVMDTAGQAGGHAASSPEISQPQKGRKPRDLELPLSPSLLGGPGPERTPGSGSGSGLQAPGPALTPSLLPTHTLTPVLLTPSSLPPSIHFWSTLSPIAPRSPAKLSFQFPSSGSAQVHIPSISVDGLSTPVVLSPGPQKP
In a few lines: as §1

The target of a further test is T3, GABPA (Homo sapiens, UniProt Q06546 1-454).
T3 sequence: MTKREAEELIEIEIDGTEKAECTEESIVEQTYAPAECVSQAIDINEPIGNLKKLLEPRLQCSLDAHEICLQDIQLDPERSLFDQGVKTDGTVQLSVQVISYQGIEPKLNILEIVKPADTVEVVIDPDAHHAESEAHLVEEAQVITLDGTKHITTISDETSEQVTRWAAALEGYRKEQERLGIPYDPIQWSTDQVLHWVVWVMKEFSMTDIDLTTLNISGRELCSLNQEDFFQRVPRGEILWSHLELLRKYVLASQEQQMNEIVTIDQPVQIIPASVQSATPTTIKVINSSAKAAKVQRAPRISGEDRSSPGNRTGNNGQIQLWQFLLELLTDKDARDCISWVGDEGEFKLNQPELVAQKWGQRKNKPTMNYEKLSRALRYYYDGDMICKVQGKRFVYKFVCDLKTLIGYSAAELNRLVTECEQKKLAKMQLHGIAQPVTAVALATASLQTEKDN
In a few lines:
as §1

In a further test the target is T4, ERG (Homo sapiens, UniProt P11308 1-479).
T4 sequence: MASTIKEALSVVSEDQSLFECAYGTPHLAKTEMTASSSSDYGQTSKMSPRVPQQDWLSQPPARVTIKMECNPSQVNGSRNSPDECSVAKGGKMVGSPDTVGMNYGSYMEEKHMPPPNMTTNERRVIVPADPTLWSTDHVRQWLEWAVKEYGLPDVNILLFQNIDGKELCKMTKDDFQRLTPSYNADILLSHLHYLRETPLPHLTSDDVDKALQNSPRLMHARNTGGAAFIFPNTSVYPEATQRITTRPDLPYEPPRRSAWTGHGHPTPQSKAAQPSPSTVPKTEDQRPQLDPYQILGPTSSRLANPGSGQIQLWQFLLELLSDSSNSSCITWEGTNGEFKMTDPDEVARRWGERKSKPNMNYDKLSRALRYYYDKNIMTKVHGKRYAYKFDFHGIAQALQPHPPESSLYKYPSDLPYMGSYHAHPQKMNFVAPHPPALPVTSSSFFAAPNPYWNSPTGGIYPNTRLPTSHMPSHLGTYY
In a few lines:
as §1

A further test concerns the target ELF1 (Homo sapiens, UniProt P32519 1-619). Summed up:
as §1

Another test addresses T5, EHF (Homo sapiens, UniProt Q9NZC4 1-300).
T5 sequence: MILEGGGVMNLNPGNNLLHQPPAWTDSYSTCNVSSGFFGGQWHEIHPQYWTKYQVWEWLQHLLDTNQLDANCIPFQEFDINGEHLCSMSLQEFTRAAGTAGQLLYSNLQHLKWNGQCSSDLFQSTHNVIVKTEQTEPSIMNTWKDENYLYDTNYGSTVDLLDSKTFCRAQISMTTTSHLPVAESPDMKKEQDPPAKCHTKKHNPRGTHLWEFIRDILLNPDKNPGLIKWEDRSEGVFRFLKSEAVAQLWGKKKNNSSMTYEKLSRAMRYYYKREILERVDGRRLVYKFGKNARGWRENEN
In a few lines: as §1

Another test concerns the target SPI1 (Homo sapiens, UniProt P17947 1-270). Summed up: as §1
For a further test, the target named is SPIB (Homo sapiens, UniProt Q01892 1-262). In a few lines:
as §1

A further test addresses T6, ELK3 (Homo sapiens, UniProt P41970 1-407).
T6 sequence: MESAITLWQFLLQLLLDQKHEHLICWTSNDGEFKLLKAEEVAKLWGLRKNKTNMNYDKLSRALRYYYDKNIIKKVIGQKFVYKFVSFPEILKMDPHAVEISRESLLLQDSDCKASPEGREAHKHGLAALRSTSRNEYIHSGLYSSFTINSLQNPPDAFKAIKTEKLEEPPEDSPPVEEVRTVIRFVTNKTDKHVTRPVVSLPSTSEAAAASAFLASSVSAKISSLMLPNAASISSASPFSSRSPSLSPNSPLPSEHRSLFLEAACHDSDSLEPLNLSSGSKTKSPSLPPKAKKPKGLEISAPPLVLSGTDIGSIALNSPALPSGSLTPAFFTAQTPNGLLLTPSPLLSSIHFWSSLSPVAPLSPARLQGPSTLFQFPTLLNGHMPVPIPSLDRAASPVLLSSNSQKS
Summed up:
as §1

Sequence of SPIB (Q01892 whole entry): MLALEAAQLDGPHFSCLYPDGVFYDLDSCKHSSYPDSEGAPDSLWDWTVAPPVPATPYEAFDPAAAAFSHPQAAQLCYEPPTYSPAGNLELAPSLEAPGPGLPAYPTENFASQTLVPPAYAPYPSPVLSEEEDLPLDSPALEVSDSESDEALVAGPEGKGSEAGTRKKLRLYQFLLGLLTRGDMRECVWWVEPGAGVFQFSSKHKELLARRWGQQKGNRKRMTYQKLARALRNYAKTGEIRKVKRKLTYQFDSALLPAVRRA
Sequence of ELF1 (P32519 whole entry): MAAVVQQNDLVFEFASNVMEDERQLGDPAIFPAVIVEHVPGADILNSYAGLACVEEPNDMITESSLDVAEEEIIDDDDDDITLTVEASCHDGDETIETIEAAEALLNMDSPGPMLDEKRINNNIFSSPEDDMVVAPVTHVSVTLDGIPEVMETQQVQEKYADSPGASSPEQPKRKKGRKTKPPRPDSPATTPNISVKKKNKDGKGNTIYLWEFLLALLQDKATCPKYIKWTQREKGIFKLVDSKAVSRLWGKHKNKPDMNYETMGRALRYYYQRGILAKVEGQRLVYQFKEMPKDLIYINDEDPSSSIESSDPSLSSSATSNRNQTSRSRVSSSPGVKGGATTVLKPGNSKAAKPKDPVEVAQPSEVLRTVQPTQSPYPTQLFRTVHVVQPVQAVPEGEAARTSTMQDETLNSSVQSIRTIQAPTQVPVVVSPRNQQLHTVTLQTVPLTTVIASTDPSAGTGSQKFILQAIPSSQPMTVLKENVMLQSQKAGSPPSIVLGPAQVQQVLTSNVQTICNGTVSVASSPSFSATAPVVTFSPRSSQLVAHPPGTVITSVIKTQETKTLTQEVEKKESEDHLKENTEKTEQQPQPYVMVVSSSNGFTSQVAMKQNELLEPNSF

As to TCATGG, the binding signal was 1.11 fold enrichment (6-mer frequency, TF over GST control) in the test with FLI1; 1.05 fold enrichment (6-mer frequency, TF over GST control) in the test with ELK1; 1.11 fold enrichment (6-mer frequency, TF over GST control) with GABPA; 1.15 fold enrichment (6-mer frequency, TF over GST control) in the test with ERG; 1.18 fold enrichment (6-mer frequency, TF over GST control) with ELF1; 1.12 fold enrichment (6-mer frequency, TF over GST control) with EHF. The binding signal in the test with SPI1 was 1.08 fold enrichment (6-mer frequency, TF over GST control); with SPIB, 1.11 fold enrichment (6-mer frequency, TF over GST control); in the test with ELK3 it was 1.16 fold enrichment (6-mer frequency, TF over GST control).
Take GACCTA: the binding signal with FLI1 was 1.18 fold enrichment (6-mer frequency, TF over GST control); in the test with ELK1, 1.07 fold enrichment (6-mer frequency, TF over GST control); in the test with GABPA it was 1.17 fold enrichment (6-mer frequency, TF over GST control); with ERG, 1.11 fold enrichment (6-mer frequency, TF over GST control); with ELF1, 1.21 fold enrichment (6-mer frequency, TF over GST control); in the test with EHF, 1.15 fold enrichment (6-mer frequency, TF over GST control). The binding signal is 1.02 fold enrichment (6-mer frequency, TF over GST control) with SPI1; 1.08 fold enrichment (6-mer frequency, TF over GST control) in the test with SPIB; 1.21 fold enrichment (6-mer frequency, TF over GST control) in the test with ELK3.
Consider ACATAC, for which the binding signal with FLI1 is 1.18 fold enrichment (6-mer frequency, TF over GST control); with ELK1, 1.14 fold enrichment (6-mer frequency, TF over GST control); in the test with GABPA, 1.19 fold enrichment (6-mer frequency, TF over GST control); with ERG, 1.19 fold enrichment (6-mer frequency, TF over GST control); in the test with ELF1, 1.17 fold enrichment (6-mer frequency, TF over GST control); in the test with EHF, 1.14 fold enrichment (6-mer frequency, TF over GST control). Besides, the binding signal in the test with SPI1 was 1.16 fold enrichment (6-mer frequency, TF over GST control); in the test with SPIB it was 1.09 fold enrichment (6-mer frequency, TF over GST control); with ELK3, 1.17 fold enrichment (6-mer frequency, TF over GST control).
For CCGACA, the binding signal is 1.2 fold enrichment (6-mer frequency, TF over GST control) with FLI1; 1.18 fold enrichment (6-mer frequency, TF over GST control) in the test with ELK1; 1.11 fold enrichment (6-mer frequency, TF over GST control) in the test with GABPA; 1.29 fold enrichment (6-mer frequency, TF over GST control) with ERG; 1.27 fold enrichment (6-mer frequency, TF over GST control) with ELF1; 1.21 fold enrichment (6-mer frequency, TF over GST control) with EHF. The binding signal is 1.24 fold enrichment (6-mer frequency, TF over GST control) with SPI1; 1.25 fold enrichment (6-mer frequency, TF over GST control) with SPIB; 1.16 fold enrichment (6-mer frequency, TF over GST control) in the test with ELK3.
Consider GGAATT, for which the binding signal was 1.14 fold enrichment (6-mer frequency, TF over GST control) in the test with FLI1; 1.1 fold enrichment (6-mer frequency, TF over GST control) in the test with ELK1; 1 fold enrichment (6-mer frequency, TF over GST control) in the test with GABPA; 1.12 fold enrichment (6-mer frequency, TF over GST control) in the test with ERG; 1.07 fold enrichment (6-mer frequency, TF over GST control) with ELF1; 1.24 fold enrichment (6-mer frequency, TF over GST control) in the test with EHF. The binding signal with SPI1 is 1.16 fold enrichment (6-mer frequency, TF over GST control); in the test with SPIB, 1.18 fold enrichment (6-mer frequency, TF over GST control); in the test with ELK3 it was 1.24 fold enrichment (6-mer frequency, TF over GST control).
As for TGTATA, the binding signal with FLI1 was 1.08 fold enrichment (6-mer frequency, TF over GST control); in the test with ELK1, 1.11 fold enrichment (6-mer frequency, TF over GST control); in the test with GABPA, 1.02 fold enrichment (6-mer frequency, TF over GST control); in the test with ERG, 1.03 fold enrichment (6-mer frequency, TF over GST control); in the test with ELF1, 1.04 fold enrichment (6-mer frequency, TF over GST control); in the test with EHF, 1.18 fold enrichment (6-mer frequency, TF over GST control). The binding signal is 1.03 fold enrichment (6-mer frequency, TF over GST control) with SPI1; 1.19 fold enrichment (6-mer frequency, TF over GST control) with SPIB; 1.15 fold enrichment (6-mer frequency, TF over GST control) with ELK3.
On to GACCTG, for which the binding signal was 1.19 fold enrichment (6-mer frequency, TF over GST control) with FLI1; 1.26 fold enrichment (6-mer frequency, TF over GST control) with ELK1; 1.19 fold enrichment (6-mer frequency, TF over GST control) with GABPA; 1.26 fold enrichment (6-mer frequency, TF over GST control) in the test with ERG; 1.27 fold enrichment (6-mer frequency, TF over GST control) in the test with ELF1; 1.28 fold enrichment (6-mer frequency, TF over GST control) in the test with EHF. The binding signal with SPI1 was 1.26 fold enrichment (6-mer frequency, TF over GST control); in the test with SPIB, 1.17 fold enrichment (6-mer frequency, TF over GST control); in the test with ELK3, 1.35 fold enrichment (6-mer frequency, TF over GST control).
